Test results from PubChem BioAssay (Tox21).
Inconclusive results are not listed. Activity calls are given as the source filed them. Unless noted, calls come from the whole dose curve; as a rule, active = well fitted curve in the direction sought with a large enough effect in the repeat runs; inconclusive = weak or mixed curves; inactive = no such curve, though single readings can be large; an effect the other way counts as inactive or inconclusive.

How the values were obtained:
[1] = qHTS assay to identify small molecule antagonists of the thyroid receptor (TR) signaling pathway (AID 743065); note: series mostly up to about 70 µM; nearly all actives have a fitted effect of over 55% in size
How it was run: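 GH3.TRE-Luc rat pituitary cells (two TREs driving luciferase) were dosed with compound, then stimulated with 1 nM T3 (final) for 23.5 h at 37 C. ONE-Glo luminescence was the read-out, with CellTiter-Fluor fluorescence as the cytotoxicity counter-screen.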

[2] = test system: thyroid hormone receptor (rat, GH3 cells); assay: qHTS assay to identify small molecule agonists of the thyroid receptor (TR) signaling pathway (AID 743066; calls by dose curve)
[3] = biological target: Estrogen receptor (Homo sapiens) (UniProt P03372); assay: qHTS assay to identify small molecule agonists of the estrogen receptor alpha (ER-alpha) signaling pathway (AID 743075; calls by dose curve)
[4] = biological target: Estrogen receptor (Homo sapiens) (UniProt P03372); assay: qHTS assay to identify small molecule agonists of the estrogen receptor alpha (ER-alpha) signaling pathway using the BG1 cell line (AID 743079); note: nearly all actives have a fitted effect of over 20% in size
[5] = qHTS assay to identify small molecule antagonists of the estrogen receptor alpha (ER-alpha) signaling pathway using the BG1 cell line (AID 743080; calls by dose curve;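 note: BG1 cells stimulated with 17beta-estradiol alongside compound; series mostly up to about 70 µM; nearly all actives have a fitted effect of over 25% in size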)
How it was run: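 Luciferase inhibition measured with ONE-Glo after 30 min at RT in BG1Luc4E2 cells given test compounds and 17beta-estradiol for 21.5 h at 37 C; CellTiter-Fluor viability read in the same wells beforehand.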

[6] = qHTS assay to identify small molecule antagonists of the estrogen receptor alpha (ER-alpha) signaling pathway using the BG1 cell line - cell viability counter screen (AID 743081);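 note: compound given together with 17beta-estradiol as the ER stimulus; series mostly up to about 70 µM; nearly all actives have a fitted effect of over 45% in size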
Aromatase (Homo sapiens) = Aromatase (Homo sapiens) (UniProt P11511); assay: qHTS assay to identify aromatase inhibitors (AID 743083); note: series mostly up to about 70 µM; nearly all actives have a fitted effect of over 55% in size
[7] = qHTS assay to identify aromatase inhibitors - cell viability counter screen (AID 743084);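 note: cells stimulated with testosterone during compound exposure; nearly all actives have a fitted effect of over 55% in size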
[8] = biological target: Aryl hydrocarbon receptor (Homo sapiens) (UniProt P35869); assay: qHTS assay to identify small molecule that activate the aryl hydrocarbon receptor (AhR) signaling pathway (AID 743085);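 note: HG2L7.5c1 human HepG2 liver cells with stably integrated DRE-driven firefly reporter; series mostly up to about 70 µM; nearly all actives have a fitted effect of over 15% in size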
How it was run: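 Steps: seed HepG2-AhR-luc cells; allow 5 h at 37C; pin-transfer test compound or vehicle; incubate 24 h at 37C; add viability dye (30 min, 37C) and read fluorescence; add luciferase substrate (30 min, RT) and read luminescence.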

[9] = qHTS assay to identify small molecule that activate the aryl hydrocarbon receptor (AhR) signaling pathway - cell viability counter screen (AID 743086);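 note: HepG2 liver cells carrying the AhR DRE luciferase reporter; series mostly up to about 70 µM; nearly all actives have a fitted effect of over 45% in size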
How it was run: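 HepG2-AhR-luc (HG2L7.5c1) cells, 4000/well, treated 24 h at 37 C with compound; viability measured as CellTiter-Fluor fluorescence after 30 min in the same wells as the luciferase read.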

[10] = biological target: Peroxisome proliferator-activated receptor gamma (Homo sapiens) (UniProt P37231); assay: qHTS assay to identify small molecule agonists of the peroxisome proliferator-activated receptor gamma (PPARg) signaling pathway (AID 743094; active = well fitted activation curve with a large enough effect in the signal ratio in the repeat runs, not every such curve was filed as active; the % refers to the signal ratio)
How it was run: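 Fluorescence-based beta-lactamase readout in HEK293H PPARg UAS-bla cells after 17 h compound exposure (37C) and 1 h B/G FRET substrate incubation at room temperature.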

[11] = biological target: Peroxisome proliferator-activated receptor gamma (Homo sapiens) (UniProt P37231); assay: qHTS assay to identify small molecule antagonists of the peroxisome proliferator-activated receptor gamma (PPARg) signaling pathway (AID 743191; calls by dose curve; note: series mostly up to about 63 µM; nearly all actives have a fitted effect of over 30% in size)
How it was run: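 GeneBLAzer PPARg UAS-bla HEK293H cells, 5 h post-plating, exposed to compounds 17 h at 37C. LiveBLAzer B/G FRET substrate added for 1 h at room temperature; beta-lactamase reporter read by fluorescence intensity.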

[12] = qHTS assay to identify small molecule antagonists of the peroxisome proliferator-activated receptor gamma (PPARg) signaling pathway - cell viability counter screen (AID 743194); note: nearly all actives have a fitted effect of over 55% in size
How it was run: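 Cytotoxicity counter screen in PPARg-bla HEK293H cells, same wells as reporter assay. Compounds plus 50 nM rosiglitazone (final) for 17 h at 37 C, then viability read by CellTiter-Glo luminescence.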

[13] = qHTS assay for small molecule agonists of the antioxidant response element (ARE) signaling pathway (AID 743202; active = well fitted activation curve with a large enough effect in the signal ratio in the repeat runs, not every such curve was filed as active; the % refers to the signal ratio)
How it was run: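 HepG2 ARE-bla cells; 16 h treatment at 37 C; FRET-based beta-lactamase fluorescence read after 2 h substrate incubation at room temperature.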

[14] = qHTS assay for small molecule agonists of the antioxidant response element (ARE) signaling pathway - cell viability counter screen (AID 743203; calls by dose curve; note: nearly all actives have a fitted effect of over 55% in size)
How it was run: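 Parallel cytotoxicity read-out for the ARE-bla screen: HepG2 reporter cells, 16 hrs with compounds, then CellTiter-Glo luminescence.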

[15] = qHTS assay for small molecule activators of the heat shock response signaling pathway - cell viability counter screen (AID 743209); note: nearly all actives have a fitted effect of over 50% in size
How it was run: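 To flag cytotoxic compounds, HSE-bla HeLa cells plated at 1500 cells/well were dosed for 5 h at 37 C, followed by the reporter FRET read and then CellTiter-Glo, with luminescence recorded 30 min after reagent addition.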

[16] = qHTS assay for small molecule activators of the heat shock response signaling pathway (AID 743210; active = well fitted activation curve with a large enough effect in the signal ratio in the repeat runs, with a control signal flat, not every such curve was filed as active; the % refers to the signal ratio;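 note: HeLa cells with beta-lactamase reporter driven by heat shock elements; series mostly up to about 63 µM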)
How it was run: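 Following overnight attachment, HSE-bla HeLa cells received test compounds for 5 h at 37 C; beta-lactamase activity was then detected via FRET substrate fluorescence.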

[17] = biological target: Estrogen receptor (Homo sapiens) (UniProt P03372); assay: qHTS assay to identify small molecule antagonists of the estrogen receptor alpha (ER-alpha) signaling pathway (AID 743069; active = well fitted curve in the direction sought with a large enough effect in the signal ratio in the repeat runs, not every such curve was filed as active; the % refers to the signal ratio)
How it was run: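 In this cell-based reporter format, GripTite HEK293 cells harbouring ER-alpha-UAS-bla were grown overnight with 2% charcoal-stripped FBS, dosed with DMSO-dissolved compounds, then challenged with 17beta-estradiol. After 18 hr at 37C, beta-lactamase activity was detected by FRET fluorescence.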

[18] = qHTS assay to identify small molecule antagonists of the estrogen receptor alpha (ER-alpha) signaling pathway - cell viability counter screen (AID 743074; calls by dose curve; note: nearly all actives have a fitted effect of over 45% in size)
% is set by controls: 0 for no effect and ±100 for the full control effect.

Sequence of Peroxisome proliferator-activated receptor gamma (Homo sapiens) (P37231 whole entry, looked up): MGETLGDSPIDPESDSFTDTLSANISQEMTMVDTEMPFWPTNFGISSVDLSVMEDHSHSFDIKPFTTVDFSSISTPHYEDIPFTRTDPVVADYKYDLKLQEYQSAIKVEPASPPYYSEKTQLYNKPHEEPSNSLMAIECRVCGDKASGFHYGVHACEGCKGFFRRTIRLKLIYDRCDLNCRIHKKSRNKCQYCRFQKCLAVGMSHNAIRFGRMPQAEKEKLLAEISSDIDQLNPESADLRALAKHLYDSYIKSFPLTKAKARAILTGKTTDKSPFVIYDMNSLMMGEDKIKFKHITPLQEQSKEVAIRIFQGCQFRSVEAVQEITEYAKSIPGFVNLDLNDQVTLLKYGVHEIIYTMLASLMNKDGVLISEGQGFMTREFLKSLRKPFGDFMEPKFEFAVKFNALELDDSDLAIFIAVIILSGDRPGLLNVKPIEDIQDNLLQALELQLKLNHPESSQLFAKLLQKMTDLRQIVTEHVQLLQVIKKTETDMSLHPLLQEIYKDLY
Sequence of Aromatase (Homo sapiens) (P11511 whole entry, looked up): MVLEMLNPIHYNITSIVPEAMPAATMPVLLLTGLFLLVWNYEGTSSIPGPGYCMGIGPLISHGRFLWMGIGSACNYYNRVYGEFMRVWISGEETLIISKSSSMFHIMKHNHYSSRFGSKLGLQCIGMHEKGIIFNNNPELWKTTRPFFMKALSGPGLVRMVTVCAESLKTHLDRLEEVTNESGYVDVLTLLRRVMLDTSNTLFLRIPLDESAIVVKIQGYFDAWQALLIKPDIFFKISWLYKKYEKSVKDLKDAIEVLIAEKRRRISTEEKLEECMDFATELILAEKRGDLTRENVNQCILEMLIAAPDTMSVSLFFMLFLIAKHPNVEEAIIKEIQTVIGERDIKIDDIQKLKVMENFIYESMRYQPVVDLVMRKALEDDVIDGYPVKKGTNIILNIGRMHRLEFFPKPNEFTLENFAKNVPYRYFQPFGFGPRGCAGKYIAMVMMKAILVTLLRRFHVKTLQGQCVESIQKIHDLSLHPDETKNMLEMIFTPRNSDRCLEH
Sequence of Estrogen receptor (Homo sapiens) (P03372 whole entry, looked up): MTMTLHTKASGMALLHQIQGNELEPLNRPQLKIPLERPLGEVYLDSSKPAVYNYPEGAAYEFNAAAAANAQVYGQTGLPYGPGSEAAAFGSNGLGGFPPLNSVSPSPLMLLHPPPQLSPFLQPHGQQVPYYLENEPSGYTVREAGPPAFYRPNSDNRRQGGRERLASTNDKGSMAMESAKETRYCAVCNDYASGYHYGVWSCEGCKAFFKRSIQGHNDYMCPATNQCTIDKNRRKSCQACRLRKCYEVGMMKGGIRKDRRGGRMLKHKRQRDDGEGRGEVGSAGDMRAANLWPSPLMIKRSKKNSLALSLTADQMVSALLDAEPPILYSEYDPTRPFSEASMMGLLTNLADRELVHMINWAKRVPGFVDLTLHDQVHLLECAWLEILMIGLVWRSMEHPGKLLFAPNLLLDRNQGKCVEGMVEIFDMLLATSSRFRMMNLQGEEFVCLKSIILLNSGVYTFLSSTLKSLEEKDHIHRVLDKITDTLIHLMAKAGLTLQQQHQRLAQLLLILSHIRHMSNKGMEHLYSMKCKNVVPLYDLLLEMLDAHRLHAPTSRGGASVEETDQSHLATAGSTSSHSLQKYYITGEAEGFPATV
Sequence of Aryl hydrocarbon receptor (Homo sapiens) (P35869 whole entry, looked up): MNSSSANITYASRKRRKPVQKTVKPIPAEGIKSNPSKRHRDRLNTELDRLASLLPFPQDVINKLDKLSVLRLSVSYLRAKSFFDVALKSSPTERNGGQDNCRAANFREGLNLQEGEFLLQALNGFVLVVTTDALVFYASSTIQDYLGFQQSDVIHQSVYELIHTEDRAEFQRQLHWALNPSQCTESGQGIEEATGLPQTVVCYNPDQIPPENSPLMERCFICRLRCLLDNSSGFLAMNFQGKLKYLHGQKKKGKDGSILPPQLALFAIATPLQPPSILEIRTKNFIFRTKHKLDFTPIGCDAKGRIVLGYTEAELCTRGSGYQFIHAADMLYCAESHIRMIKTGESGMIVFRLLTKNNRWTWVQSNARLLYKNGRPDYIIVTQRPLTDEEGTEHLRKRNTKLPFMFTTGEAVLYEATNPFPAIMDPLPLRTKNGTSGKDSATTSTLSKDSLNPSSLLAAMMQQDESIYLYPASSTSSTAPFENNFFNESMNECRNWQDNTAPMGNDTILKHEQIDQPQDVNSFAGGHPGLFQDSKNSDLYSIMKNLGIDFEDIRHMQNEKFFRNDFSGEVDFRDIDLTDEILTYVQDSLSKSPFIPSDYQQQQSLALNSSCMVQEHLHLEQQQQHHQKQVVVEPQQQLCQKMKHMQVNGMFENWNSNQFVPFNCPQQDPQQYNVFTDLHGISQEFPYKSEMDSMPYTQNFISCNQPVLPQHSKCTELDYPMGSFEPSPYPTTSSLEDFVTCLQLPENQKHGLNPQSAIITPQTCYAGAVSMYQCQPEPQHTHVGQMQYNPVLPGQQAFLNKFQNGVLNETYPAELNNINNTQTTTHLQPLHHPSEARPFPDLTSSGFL

C=COCC1CCC(CO)CC1 (centres undefined)
inactive: Potency [1] | outcome [2] | Potency [3] | Potency [4] | outcome [5] | Potency [6] | Potency (Aromatase (Homo sapiens)) | Potency [7] | Potency [8] | Potency [9] | outcome [10] | Potency [11] | outcome [12] | Potency [13] | Potency [14] | outcome [15] | outcome [16]

C[C@](N)(Cc1ccc(O)cc1)C(=O)O
inactive: outcome [17] | outcome [18] | Potency [3] | Potency [4] | outcome [5] | Potency [6] | Potency (Aromatase (Homo sapiens)) | Potency [7] | Potency [8] | Potency [9] | outcome [10] | activity change, negative = cytotoxicity [12] 4.13% [at 5.95 µM] | activation [13] 6.12% [at 8.36 µM] | viability change, negative = cytotoxic [14] -15% [at 8.36 µM] | activity change, negative = cytotoxicity [15] 1.38% [at 5.95 µM] | activation [16] 0.673% [at 5.95 µM]

COc1nc(N)nc2c1ncn2[C@@H]1O[C@H](CO)[C@@H](O)[C@@H]1O
inactive: outcome [2] | outcome [18] | Potency [6] | Potency (Aromatase (Homo sapiens)) | Potency [7] | Potency [9] | outcome [12] | Potency [13] | Potency [14] | outcome [15] | outcome [16]

CC(NC(CCc1ccccc1)C(=O)O)C(=O)N1C(=O)N(C)CC1C(=O)O (centres undefined)
inactive: Potency [11] | Potency [13] | outcome [15] | outcome [16]

C[N+](C)(C)CCCCCC[N+](C)(C)C
inactive: Potency [1] | outcome [2] | outcome [18] | Potency (Aromatase (Homo sapiens)) | Potency [7] | Potency [8] | Potency [9] | outcome [10] | outcome [12] | Potency [13] | Potency [14] | outcome [16]

Cc1cccc(C)c1NC(=O)C(C)N (centres undefined)
inactive: outcome [17] | outcome [18] | Potency [3] | Potency [4] | outcome [5] | Potency [6] | Potency (Aromatase (Homo sapiens)) | Potency [7] | Potency [9] | Potency [14] | outcome [15] | outcome [16]

Cc1sccc1Br
inactive: Potency [11] | outcome [12] | Potency [13] | outcome [15] | outcome [16]

O=C1NC(=O)[C@@]2(CCOc3ccc(F)cc32)N1
inactive: outcome [17] | outcome [18] | Potency [3] | Potency [4] | Potency [6] | Potency (Aromatase (Homo sapiens)) | Potency [7] | Potency [8] | Potency [9] | outcome [10] | Potency [13] | Potency [14] | outcome [15]

O=C(CCCN1CCC(O)(c2cccc(C(F)(F)F)c2)CC1)c1ccc(F)cc1
inactive: outcome [18] | Potency (Aromatase (Homo sapiens)) | Potency [7] | Potency [8] | Potency [11] | outcome [12] | Potency [14] | outcome [15] | outcome [16]

Cc1cccn2c(=O)c(-c3nnn[nH]3)cnc12
inactive: outcome [17] | outcome [18] | Potency [3] | Potency [4] | outcome [5] | Potency [6] | Potency (Aromatase (Homo sapiens)) | Potency [7] | Potency [8] | Potency [9] | Potency [11] | outcome [12] | Potency [13] | Potency [14] | outcome [15] | outcome [16]

Cc1cnc(NS(=O)(=O)c2ccc(N)cc2)nc1
inactive: outcome [12] | Potency [13] | Potency [14] | outcome [15] | outcome [16]

CC/C=C\CC/C=C/CO
inactive: Potency [1] | outcome [2] | outcome [18] | Potency [6] | Potency (Aromatase (Homo sapiens)) | Potency [7] | Potency [8] | Potency [9] | outcome [12] | Potency [14] | outcome [15]

CC(=O)OCC(=O)[C@@]1(O)CC[C@H]2[C@@H]3CCC4=CC(=O)CC[C@]4(C)[C@H]3C(=O)C[C@@]21C
inactive: outcome [17] | Potency [3] | Potency [4] | Potency [6] | Potency (Aromatase (Homo sapiens)) | Potency [7] | Potency [9] | outcome [12] | Potency [14]

CC(C)NCCCC1(C(N)=O)c2ccccc2-c2ccccc21
inactive: outcome [12] | Potency [13] | Potency [14] | outcome [15] | outcome [16]

Cc1ccc(=O)n(-c2ccccc2)c1
inactive: outcome [17] | outcome [18] | Potency [3] | Potency [6] | Potency (Aromatase (Homo sapiens)) | Potency [7] | Potency [8] | Potency [9] | outcome [10] | Potency [11] | Potency [13] | Potency [14] | outcome [15] | outcome [16]
